Screens deposited in PubChem by National Center for Advancing Translational Sciences (NCATS).
15-hLO-2 inh: inhibitors of human 15-lipoxygenase 2 (ALOX15B); O15296; purified 15hLO-2, xylenol orange hydroperoxide absorbance; Potency, µM (highest dose often 57.1 µM), actives largely listed as inhibitors; 110,000 compounds, 0.56% hits; note: nearly all actives have a fitted effect of over 60% in size
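Purified human 15hLO-2 (50 nM final) preincubated with compounds 15 min at room temperature in 25 mM Hepes pH 7.5, 0.01% Triton X-100, then 45 uM arachidonic acid added for 90 min; hydroperoxide detected via ferrous/xylenol orange, 573/405 nm absorbance ratio.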
ALOX12 inhib: 12-hLO (ALOX12) enzyme inhibition | P18054 | purified 12-hLO, xylenol orange hydroperoxide absorbance | Potency, µM (series often up to 57.1 µM), most hits filed as inhibitors | 150,000 compounds, 0.12% hits; note: nearly all actives have a fitted effect of over 55% in size
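150 nM 12hLO, 25 mM Hepes pH 7.0 + 0.01% Triton X-100; cpd preinc 15 min RT; 40 uM arachidonic acid, 30 min RT; Fe-XO 30 min; A573/A405 ratio as read-out.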
IMPase Li cell: membrane-permeable IMPase blocker, potentiated with lithium. CHO-M1 cells, IP1 TR-FRET (IP-One), carbachol + lithium. Potency, µM (series often up to 59.4 µM), usual class: inhibitors. 210,000 compounds, 0.35% hits;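 note: IP1 builds up when IMPase is blocked and the TR-FRET signal falls; nearly all actives have a fitted effect of over 50% in size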
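Concentration–response in CHO-M1 cells, lithium-potentiated; 30 min at 37C. IP1 detected by competitive TR-FRET after 10 min lysis at RT. Hill-fitted AC50.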
IMPase cell inh: membrane-permeable compound that blocks inositol monophosphatase; P97697; CHO-M1 cells, IP1 accumulation, HTRF TR-FRET ratio; inhibition (IP1 accumulation), % at 46.1 µM; 120,000 tested, under 10 active; AID 901; active = well fitted curve in the direction sought with a large enough effect in the signal ratio, not every such curve was filed as active; inconclusive = small, poorly fitted or top-dose-only effect, or a change in a side signal; inactive = no such curve, though single readings can be large or run the other way; the % refers to the signal ratio;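 note: cells stimulated with carbachol in lithium chloride buffer; higher means more IMPase inhibition seen as more IP1 and lower FRET ratio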
Target sequence (P97697 whole entry, looked up): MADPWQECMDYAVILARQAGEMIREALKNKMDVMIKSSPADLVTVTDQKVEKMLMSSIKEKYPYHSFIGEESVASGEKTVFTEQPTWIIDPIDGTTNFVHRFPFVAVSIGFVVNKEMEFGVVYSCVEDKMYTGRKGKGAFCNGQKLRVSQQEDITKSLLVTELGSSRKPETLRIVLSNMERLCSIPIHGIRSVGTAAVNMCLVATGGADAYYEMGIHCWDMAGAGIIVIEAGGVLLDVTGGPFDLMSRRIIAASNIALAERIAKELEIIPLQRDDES
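The IP-One HTRF competitive assay in carbachol-stimulated CHO-M1 cells quantifies cellular IP1. Compounds spanned up to 46 uM final, and activity is expressed as AC50 from concentration-response fits of the ratio and donor data.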
PNC assembly inh: inhibitors of perinucleolar compartment assembly; activity change (PNC), negative = inhibition, % at 10 µM; AID 2417; PC3M PTB-GFP, PNC prevalence imaging, 16 h; stronger effect = lower value; 140,000 compounds, 3.1% hits;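 active = readout at or below -70, meaning at least 70% loss of cells showing the perinucleolar compartment, a nuclear body marking cancer cells; inconclusive = readout between -30 and a set limit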
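PC3M cells stably expressing PTB-GFP, 750–1000 cells/well, treated 16 h at 37 °C with compound (23 nl of library stock), in duplicate. After paraformaldehyde fixation and Hoechst stain, imaged at 20x; PNC prevalence scored by image analysis.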
HPGD inh: HPGD (human) dehydrogenase inhibition. P15428. purified HPGD, NADH fluorescence kinetic, PGE2 substrate. Potency, µM, actives largely listed as inhibitors. 150,000 compounds, 4.3% hits. AID 894; active = well fitted inhibition curve with a large enough effect, not every such curve was filed as active; inconclusive = small, poorly fitted or top-dose-only effect, or another doubt; inactive = no such curve, though single readings can be large or run the other way
Target sequence (P15428 whole entry, looked up): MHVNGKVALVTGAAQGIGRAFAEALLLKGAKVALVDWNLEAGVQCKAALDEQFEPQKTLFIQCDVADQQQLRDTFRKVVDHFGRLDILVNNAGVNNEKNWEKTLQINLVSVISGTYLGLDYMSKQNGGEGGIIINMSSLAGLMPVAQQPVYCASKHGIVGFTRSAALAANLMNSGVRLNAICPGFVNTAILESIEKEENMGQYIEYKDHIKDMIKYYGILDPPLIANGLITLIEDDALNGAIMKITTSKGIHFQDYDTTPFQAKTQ
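NADH formation kinetics: reaction with 30 uM PGE2 and 1 mM NAD+ (final), 20 nM enzyme, Tris-HCl pH 8 with Tween 20, after 15 min compound preincubation at room temperature. Fluorescence change, last versus first of five reads.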
Numbers stand for hits; [ ] = another dose, or the depositor's remark. Sampled rows, rich in hits. Any-hit rate of the full collection: about 5.4%. Unless noted, calls come from the whole dose curve; as a rule, active = well fitted curve in the direction sought with a large enough effect; inconclusive = small, poorly fitted or top-dose-only effect, or another doubt; inactive = no such curve, though single readings can be large; an effect the other way counts as inactive or inconclusive.

CCC(=O)Nc1ccc(Oc2ccc3c(c2)C(=O)NC3=O)cc1 was read as 15-hLO-2 inh inactive, ALOX12 inhib inactive, IMPase Li cell inactive, IMPase cell inh inactive, PNC assembly inh inactive and HPGD inh 15.8µM.
`COc1ccc2c(c1)c1nnc(SCC(=O)N3CCCCC3C)nc1n2C` (stereo not given) gave 15-hLO-2 inh inactive, ALOX12 inhib inactive, IMPase Li cell inactive, IMPase cell inh inactive, PNC assembly inh inactive and HPGD inh 16µM.
Screening Cc1nc(NC(=O)c2oc3ccccc3c2C)sc1C(=O)N(C)C returned ALOX12 inhib inactive, IMPase Li cell inactive, IMPase cell inh inactive, PNC assembly inh inactive and HPGD inh 31.6µM.
Screening COc1ccc(C2C(=O)c3ccccc3C2=Nc2ccc(Br)cc2)cc1 (stereo not given) returned 15-hLO-2 inh inactive, ALOX12 inhib inactive, IMPase Li cell inactive, IMPase cell inh inactive, PNC assembly inh inactive and HPGD inh 7.1µM.
For COc1ccc(CCNC(=O)c2ccc(Nc3nc4ccccc4n4nnnc34)cc2)cc1OC the results were IMPase cell inh inactive.
`Cc1ccc(S(=O)(=O)Nc2cc(Cl)c3oc4c(c3c2)CCCC4)cc1` gave IMPase cell inh inactive.
For Cc1cccnc1N(C(=O)Nc1ccccc1)C1=NCC(C)(C)S1 the results were 15-hLO-2 inh inactive, ALOX12 inhib inactive, IMPase Li cell inactive, IMPase cell inh inactive, PNC assembly inh -89.1 and HPGD inh inactive.
Cn1c(=O)cc(SCC(=O)NCC2CCCO2)c2ccc(Cl)cc21 (stereo not given) was read as ALOX12 inhib inactive, IMPase Li cell inconclusive, IMPase cell inh inactive, PNC assembly inh inactive and HPGD inh 14.1µM.
`CC1(C)O[C@H]2[C@@H](c3[nH]nc4c(=O)[nH]c(=O)[nH]c34)OC[C@H]2O1` gave 15-hLO-2 inh inactive[11.4 µM], ALOX12 inhib inactive[11.4 µM], IMPase Li cell inactive and HPGD inh inactive.
`CCCCn1c(-c2csc3ccccc23)n[nH]c1=S` gave 15-hLO-2 inh inactive, ALOX12 inhib inactive, IMPase Li cell inactive, IMPase cell inh inactive, PNC assembly inh inactive and HPGD inh inconclusive.
For CCOC(=O)C1CCN(c2c(NCc3ccc(C(=O)NC4CCCC4)cc3)c(=O)c2=O)CC1 the results were 15-hLO-2 inh inactive, ALOX12 inhib inactive, IMPase Li cell inactive, IMPase cell inh inactive, PNC assembly inh inactive and HPGD inh 2µM.
`CC1(N)CCC(C(C)(C)N)CC1` (stereo not given) gave 15-hLO-2 inh inactive, ALOX12 inhib inactive, IMPase Li cell inactive and HPGD inh inactive.
Screening Cc1nn(C)c2nc(NNC(=O)Nc3cc(Cl)nc(Cl)c3)cc(C(C)C)c12 returned 15-hLO-2 inh inactive[0.0915 µM], ALOX12 inhib inactive[0.00818 µM], IMPase Li cell inactive and HPGD inh inactive.
Cc1ccc(/C=N/NC(=O)c2cccs2)o1 was read as ALOX12 inhib inactive, IMPase Li cell inactive, PNC assembly inh -83 and HPGD inh inactive.
Screening CCn1c(CNc2cccc(Cl)c2)nnc1SCC(=O)OC1CCCCC1 returned 15-hLO-2 inh inactive, ALOX12 inhib inactive, IMPase Li cell inactive, IMPase cell inh inactive, PNC assembly inh inactive and HPGD inh 28µM.
Screening CNC1=CN=C(c2ccccc2)c2cc(Cl)ccc2N1 returned 15-hLO-2 inh inactive[0.0915 µM], ALOX12 inhib inactive[0.00818 µM], IMPase Li cell inactive and HPGD inh inactive.
NNc1nc(-c2ccccc2Cl)nc2sc3c(c12)CCCC3 was read as ALOX12 inhib inactive, IMPase Li cell inactive, PNC assembly inh inactive and HPGD inh 13µM.
For CCOc1ccc(C2C(C#N)=C(N)SC(N)=C2C#N)cc1OC the results were 15-hLO-2 inh inconclusive, ALOX12 inhib inactive, IMPase Li cell inconclusive, IMPase cell inh inconclusive, PNC assembly inh inconclusive and HPGD inh 25µM.
`COc1ccc(/C=C/C(=O)c2cc(F)ccc2OC(=O)c2ccccc2C)cc1OC` gave ALOX12 inhib inactive, IMPase Li cell inactive, PNC assembly inh -88 and HPGD inh inactive.
`O=C(O)c1ccccc1NS(=O)(=O)c1cccc2ccccc12` gave ALOX12 inhib inactive and HPGD inh inactive.
For Cc1nn(Cc2ccccc2)c(Cl)c1C(=O)OCc1nnc(-c2ccccc2)o1 the results were 15-hLO-2 inh inactive, ALOX12 inhib inactive, IMPase Li cell inactive, IMPase cell inh inactive, PNC assembly inh inactive and HPGD inh 13µM.
`O=C1CCC(=O)N1c1nc2n(n1)C(c1ccccc1)C=C(c1ccc(Br)cc1)N2` (stereo not given) gave 15-hLO-2 inh inactive, ALOX12 inhib inactive, IMPase Li cell 11µM, IMPase cell inh inactive, PNC assembly inh inactive and HPGD inh inconclusive.
For COc1cccc(-c2nc(N3CCN(C)CC3)c3ccccc3n2)c1 the results were 15-hLO-2 inh inactive and IMPase Li cell inconclusive.
Cc1cccc(NC(c2cccc(Cl)c2)c2ccc3cccnc3c2O)n1 (stereo not given) was read as IMPase cell inh inactive.
COc1cccc(-c2cc(N(C)Cc3ccco3)ncn2)c1 was read as 15-hLO-2 inh inactive and IMPase Li cell inactive.
`COc1ccc(CNC(=O)CCSCc2cccc(Cl)c2)c(OC)c1` gave ALOX12 inhib inactive, IMPase Li cell inactive, IMPase cell inh inconclusive, PNC assembly inh inactive and HPGD inh 28µM.
`COc1ccccc1CNc1ccnc(-c2ccc(N(C)C)cc2)n1` gave 15-hLO-2 inh inactive and IMPase Li cell inactive.
For Cn1c(=O)c2c(ncn2Cc2ccccc2)n(C)c1=O the results were ALOX12 inhib inactive, IMPase Li cell inactive, IMPase cell inh inactive, PNC assembly inh inactive and HPGD inh inactive.
`CN1CCN(c2ccnc(-c3ccoc3)n2)CC1` gave 15-hLO-2 inh inconclusive and IMPase Li cell inactive.
For Cc1ccnc(NC(=O)c2cc(-n3cnnc3)ccc2Cl)c1 the results were ALOX12 inhib inactive, IMPase Li cell inactive, IMPase cell inh inactive, PNC assembly inh -100 and HPGD inh inactive.
CCCC1(c2ccccc2)NC(=O)N(CC(=O)Nc2cc(C)on2)C1=O (stereo not given) was read as IMPase Li cell inactive.
For COc1ccccc1CN(C)C(=O)C1COc2ccccc2O1 (stereo not given) the results were 15-hLO-2 inh inactive, ALOX12 inhib inactive, IMPase Li cell inactive, IMPase cell inh inactive, PNC assembly inh inconclusive and HPGD inh 7.1µM.
